# Assay results published in PubChem BioAssay AID1012 (Sanford-Burnham Center for Chemical Genomics, 2008).
# Screen size: about 200,000 compounds; about 520 (0.26%) were called active. The list comes from a sample in which actives are over-represented; it also holds similar structures and randomly drawn compounds. A number with no mark means an inactive call.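 The calls were made as follows: active = tissue-nonspecific alkaline phosphatase inhibition above about 50% at 20 µM in the single-dose screen (limit read from the data); inactive = the rest.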
# Target: Alkaline phosphatase, tissue-nonspecific isozyme (Homo sapiens) (UniProt P05186)
# Sequence (P05186 whole entry, looked up): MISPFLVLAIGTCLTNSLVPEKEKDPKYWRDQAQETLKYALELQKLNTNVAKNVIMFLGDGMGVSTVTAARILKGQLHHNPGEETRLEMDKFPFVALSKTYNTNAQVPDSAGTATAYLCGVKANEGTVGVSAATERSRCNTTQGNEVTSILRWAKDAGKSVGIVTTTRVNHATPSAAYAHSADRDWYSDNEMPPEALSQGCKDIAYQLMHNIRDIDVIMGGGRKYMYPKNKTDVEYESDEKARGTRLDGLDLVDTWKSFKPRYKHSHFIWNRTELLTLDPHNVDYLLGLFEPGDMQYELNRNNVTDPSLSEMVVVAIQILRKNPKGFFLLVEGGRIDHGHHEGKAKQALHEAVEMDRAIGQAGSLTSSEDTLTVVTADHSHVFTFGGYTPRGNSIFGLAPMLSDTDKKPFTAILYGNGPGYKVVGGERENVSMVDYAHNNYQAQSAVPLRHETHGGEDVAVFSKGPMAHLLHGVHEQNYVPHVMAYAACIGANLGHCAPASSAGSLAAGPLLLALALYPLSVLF
# Assay: human TNAP enzyme inhibitors, primary screen, biochemical, luminescent, no phosphate acceptor, uHTS (AID 1012);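 also: 0% = DMSO negative control and 100% = EDTA positive control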
# Settings: purified TNAP, CDP-star luminescence, 30 min; at 20 µM; hits give high values
row,SMILES,inhibition
1,CC(=O)NC(Cc1ccccc1)C(=O)NC1CCN(c2ncccc2[N+](=O)[O-])CC1 (configuration not stated),-1.2%
2,COc1ccc(-c2[nH]ncc2CN(C)Cc2c(C)n[nH]c2C)c(OC)c1,-8.9%
3,CCn1c(SCC(=O)Nc2nccs2)nnc1-c1ccco1,37.9%
4,COc1ccc(N2C(=O)CNC2=S)cc1,-13.2%
5,CCC(=O)Nc1cc(C(F)(F)F)ccc1N1CCCC1,-1.6%
6,COc1cc(CNc2ncn[nH]2)ccc1OCc1ccccc1C,-67%
7,CC(NC(=O)C(=O)N/N=C/c1ccc(Cl)cc1)c1ccccc1 (configuration not stated),3.3%
8,Cc1cc(=O)oc(C)c1C(=O)NCCN(C)Cc1ccccc1,-6.1%
9,COc1cc2[nH]c(=O)n(Cc3ccc(C(=O)NC4CCN(Cc5ccccc5)CC4)cc3)c(=O)c2cc1OC,1.5%
10,CC(=O)c1cnc(-c2ccccc2)s1,-4%
11,CCCCC(CC(C)O)c1n[nH]c(=S)n1-c1ccccc1 (configuration not stated),-23.2%
12,CN(C)C(=O)c1nc2ccc(Cl)cn2c1CN1CCN(c2ncccn2)CC1,-12.2%
13,Cc1ccc(/C=N\n2c(-c3ccccc3)n[nH]c2=S)s1,29%
14,CN(CCc1cn[nH]c1)C(=O)CC1C(=O)NCCN1Cc1cccc(Oc2ccccc2)c1 (configuration not stated),-9.2%
15,CC(O)CNCCOc1cccc(Oc2ccccc2)c1 (configuration not stated),-10.9%
16,O=C(CSC1=Nc2ccccc2C2=NC(CC(=O)NCc3ccco3)C(=O)N12)NCc1ccco1 (configuration not stated),-27.8%

row,SMILES,inhibition
1,COc1ccc(/C=C2\SC(=N)N(c3ccc(F)cc3)C2=O)cc1,-8%
2,CCOc1ccc(/C=N/NC(=O)C(C)Sc2ccccn2)cc1OCC (configuration not stated),-5.3%
3,COc1nc(N(C)C)nc(N2CC(=O)N(CCNS(=O)(=O)c3ccc(C)cc3)C2=N)n1,-3.4%
4,CCN(c1ccccc1)S(=O)(=O)c1ccc2[nH]c(=O)[nH]c2c1,64.9% (active)
5,N/C(=N\OC(=O)c1ccc2c(c1)OCO2)c1ccc(Br)cc1,-7%
6,CC(C)OC(=O)Cn1nc(C(F)(F)F)c2c1CCCC2,0.5%
7,C=CCn1c(CCNC(=O)c2cccs2)n[nH]c1=S,-3.9%
8,COc1ccccc1C1=Nc2cccc3cccc(c23)N1,-4.6%
9,CCCC(c1nnnn1C(C)(C)C)N1CCN(Cc2ccccc2)CC1 (configuration not stated),-1.2%
10,CC(=O)Nc1ccc(C(=O)CSc2nc3ccc(C)cc3[nH]2)cc1,-33.5%
11,COc1ccccc1Cn1c(C)nnc1-c1cnn(C)c1N,-14%
12,CCOc1cc(/C=C(/C#N)c2ccc(Cl)cc2)cc(Cl)c1OCC(=O)O,-8.1%
13,COc1ccc(C2=NN(c3ccccc3)C(c3cccs3)C2)cc1 (configuration not stated),-20.3%
14,COc1ccc(C/C(N)=N/OC(=O)c2ccco2)cc1OC,-7.5%
15,Cc1cs/c(=N\N=C\c2ccc(O)cc2)n1Cc1ccco1,-18.1%
16,CC(C)c1ccc(Nc2nnc(SCC(=O)c3nnc(-c4ccccc4)o3)s2)cc1,-1.3%
